Here are results for 9 compounds from PubChem BioAssay.

The structures appear in SMILES notation. Active and inactive are the calls of the source. Unless noted, the rule behind the calls is not given here.

Assay [1] is described as follows: resazurin metabolic signal in HepG2 cells – cell-based, resazurin fluorescence, 24 h, PK04 Diversity Set, profiling panel (AID 1172). Particulars: HepG2 viability, higher = more signal. A general note: The colour change of resazurin is a common sign of viable cells or microbes.
The nature of assay [2]: budding yeast growth changes without added modifier – OD600, strain BY4716, 24 h, basal condition, primary screen (AID 1173). The conditions noted are these: S. cerevisiae BY4716 growth, OD600, 24 h; higher = more signal, called active from +8 up or from −8 down.
A short description of assay [3]: viability profiling in MM1S myeloma cells – cell-based, resazurin fluorescence, basal, 24 h, PK04 Diversity Set, profiling panel (AID 1174).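 Note: MM1S multiple myeloma cell line.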 Particulars: higher = more signal, called active from +8 up or from −8 down.
The target in assay [4] is Dihydroorotate dehydrogenase (quinone), mitochondrial (Plasmodium falciparum (isolate 3D7)) (UniProt Q08210). Put plainly: inhibition of P. falciparum DHODH – biochemical, C-terminal His tag, absorbance 600 nm, primary screen (AID 1175).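 Note: recombinant parasite enzyme with a five histidine tag at its C terminus.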 The conditions noted are these: PfDHODH enzyme, DCIP absorbance 600 nm; higher = more signal, called active from +8 up or from −8 down.
Dihydroorotate dehydrogenase (quinone), mitochondrial (Plasmodium falciparum (isolate 3D7)), sequence (Q08210 whole entry, looked up): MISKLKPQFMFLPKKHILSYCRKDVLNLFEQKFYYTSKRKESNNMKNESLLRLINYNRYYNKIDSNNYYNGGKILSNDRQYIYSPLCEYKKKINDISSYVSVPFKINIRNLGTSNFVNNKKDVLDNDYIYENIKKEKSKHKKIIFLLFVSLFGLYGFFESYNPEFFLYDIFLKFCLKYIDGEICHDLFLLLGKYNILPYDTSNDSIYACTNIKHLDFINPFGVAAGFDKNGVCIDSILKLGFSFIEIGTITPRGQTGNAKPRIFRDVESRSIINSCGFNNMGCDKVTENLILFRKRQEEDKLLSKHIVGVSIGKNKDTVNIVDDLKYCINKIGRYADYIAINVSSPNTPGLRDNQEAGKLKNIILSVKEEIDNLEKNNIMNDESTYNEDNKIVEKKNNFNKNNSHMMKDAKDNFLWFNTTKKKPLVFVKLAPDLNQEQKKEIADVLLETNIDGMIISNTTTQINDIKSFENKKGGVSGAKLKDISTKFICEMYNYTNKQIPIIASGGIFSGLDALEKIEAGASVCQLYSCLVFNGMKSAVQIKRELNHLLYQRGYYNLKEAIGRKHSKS
Assay [5] can be described thus: inhibition of PAO1 biofilm formation – strain PAO1, LB-PBS medium, absorbance 600 nm, primary screen (AID 1176). The conditions noted are these: P. aeruginosa PAO1 growth/biofilm, A600, 12 h; higher = more signal.
Assay [6] is described as follows: growth modulation of vineyard yeast isolate – strain RM11-1a, OD600, basal, 24 h, primary screen (AID 1177).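 Note: cultures grown under basal conditions with no added stressor.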 The conditions noted are these: S. cerevisiae RM11-1a growth, OD600, 24 h; higher = more signal, called active from +8 up or from −8 down.
The nature of assay [7]: growth of efflux-deficient E. coli DRC39 – strain DRC39, OD650, 24 h, E. coli filamentation inducers, primary screen (AID 1178).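 Note: growth measured as culture turbidity by optical density at 650 nm.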 The conditions noted are these: E. coli DRC39 acrAB, higher = more signal, called active from +8 up or from −8 down.
Assay [8] in a line: growth of efflux-deficient E. coli DRC39 – strain DRC39, OD650, 48 h, E. coli filamentation inducers, primary screen (AID 1179).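 Note: screen aims at cell division blockers that make cells filament.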 Particulars: E. coli DRC39 delta-acrAB growth, higher = more signal, called active from +8 up or from −8 down.
The nature of assay [9]: viability profiling in RPMI8226 myeloma cells – cell-based, resazurin fluorescence, basal, 24 h, PK04 Diversity Set, profiling panel (AID 1180).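 Note: RPMI8826 multiple myeloma cell line at 5000 cells per well.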 Particulars: higher = more signal.
Assay [10] concerns the target E3 ubiquitin-protein ligase XIAP (Homo sapiens) (UniProt P98170). As to the kind of experiment: small molecules binding XIAP protein – biophysical, small-molecule microarray, fluorescence 635 nm, primary screen (AID 1181).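 Note: score merges 667 nm emission and signal to noise over triplicate slides.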 Particulars: higher = more signal.
In assay [11] the test system is XIP peptide (Xip251-270) binding. Put plainly: XIP fragment 251-270 binding compounds – biochemical, small-molecule microarray, fluorescence 635/667 nm, 0.1 µg/mL protein, primary screen (AID 1182). The conditions noted are these: fluorescent protein binding, 635 nm, higher = more signal, called active from +8 up or from −8 down.
In a further assay the test system is XIP peptide (Xip251-270). As to the kind of experiment: compounds binding XIP fragment 251-270 – biochemical, small-molecule microarray, fluorescence 635/667 nm, 0.5 µg/mL protein, primary screen (AID 1183). The conditions noted are these: fluorescence 635 nm, higher = more signal.
A short description of assay [12]: blood-stage malaria parasite viability loss – strain 3D7, DAPI fluorescence, 100 nL, primary screen (AID 1184).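 Note: parasites grown inside human red blood cells in medium with human serum.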 The conditions noted are these: P. falciparum 3D7 growth, 3 d, higher = more signal.
The target in assay [13] is Homeobox protein Hox-A13 (Mus musculus) (UniProt Q62424). As to the kind of experiment: disruptors of Hoxa13 oligonucleotide interaction – biochemical, fluorescence polarization, labeled oligonucleotide, primary screen (AID 1185). The conditions noted are these: Hoxa13:DNA binding, 15 min, higher = more signal, called active from +8 up or from −8 down.
Homeobox protein Hox-A13 (Mus musculus), sequence (Q62424 whole entry, looked up): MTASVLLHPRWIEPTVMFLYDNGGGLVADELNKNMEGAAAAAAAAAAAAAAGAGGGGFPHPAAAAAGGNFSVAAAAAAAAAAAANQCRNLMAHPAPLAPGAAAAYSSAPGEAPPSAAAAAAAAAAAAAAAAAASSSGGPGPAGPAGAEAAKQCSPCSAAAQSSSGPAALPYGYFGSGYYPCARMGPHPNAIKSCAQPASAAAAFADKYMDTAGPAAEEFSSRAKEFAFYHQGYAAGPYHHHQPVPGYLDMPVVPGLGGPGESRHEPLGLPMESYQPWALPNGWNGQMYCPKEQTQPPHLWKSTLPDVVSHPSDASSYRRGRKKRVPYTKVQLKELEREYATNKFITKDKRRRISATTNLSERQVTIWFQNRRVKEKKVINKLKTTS
A short description of assay [14]: blockers of DNA damage checkpoint Chk1 activation – imaging, HeLa, hydroxyurea, phospho-Chk1 antibody, percent positive cells, primary screen (AID 1186). The conditions noted are these: hydroxyurea-induced phospho-Chk1 immunofluorescence imaging, higher = more signal.
Assay [15] can be described thus: blockers of DNA damage checkpoint Chk1 activation – imaging, HeLa, hydroxyurea, phospho-Chk1 nuclear intensity, primary screen (AID 1187). The conditions noted are these: hydroxyurea-induced phospho-Chk1 immunofluorescence imaging, higher = more signal.

E3 ubiquitin-protein ligase XIAP (Homo sapiens), sequence (P98170 whole entry, looked up, the tested form may be a part): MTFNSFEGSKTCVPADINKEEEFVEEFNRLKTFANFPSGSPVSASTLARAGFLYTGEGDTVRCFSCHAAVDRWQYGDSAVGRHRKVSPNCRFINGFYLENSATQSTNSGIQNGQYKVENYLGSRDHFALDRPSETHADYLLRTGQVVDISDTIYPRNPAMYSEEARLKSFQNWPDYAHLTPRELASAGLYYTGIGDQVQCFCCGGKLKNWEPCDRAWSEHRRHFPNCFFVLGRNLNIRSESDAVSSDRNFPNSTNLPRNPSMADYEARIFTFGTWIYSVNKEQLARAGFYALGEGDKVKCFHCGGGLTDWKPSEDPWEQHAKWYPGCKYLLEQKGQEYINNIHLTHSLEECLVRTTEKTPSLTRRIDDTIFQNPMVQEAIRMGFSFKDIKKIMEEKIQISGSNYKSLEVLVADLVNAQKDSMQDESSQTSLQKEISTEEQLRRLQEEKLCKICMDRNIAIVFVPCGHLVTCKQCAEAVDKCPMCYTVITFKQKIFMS

For the compound `COC(=O)[C@H](Cc1ccc(O)cc1)N[C@@H](/C=C/C1CC1)[C@H](O)Cc1ccccc1`, the z-score in assay [1] is -0.752; in assay [2], -3.58 (inactive); in assay [3], -0.163 (inactive); in assay [5], -0.459 (inactive); in [6] it was 0.0871 (inactive); in assay [7], -0.396 (inactive). Further, the z-score in assay [8] was -0.571 (inactive); in [9] it was 0.177; in [12], 1.55; in assay [13], -5.14 (inactive); in [14] it was 0.412 (inactive); in [15], 0.0577 (inactive). Also, the composite z-score in [4] is -0.23 (inactive); in [10], 0.85; in assay [11], -0.364 (inactive); in the assay with XIP peptide (Xip251-270), -0.0324.
As to `CCCCC(O)C1C=CC2C(=O)N(c3ccccc3)C(=O)C2N1Nc1ccc([N+](=O)[O-])cc1` (centres undefined), the z-score in assay [1] is 0.172; in [2], -0.485 (inactive); in assay [3], 0.519 (inactive); in assay [5] it was 1.03 (inactive); in assay [6], -0.385 (inactive); in [7] it was 0.356 (inactive). In addition, the z-score in assay [8] was 0.282 (inactive); in assay [9], -0.354; in assay [12] it was -0.496; in assay [13], -4.62 (inactive); in assay [14], 0.391 (inactive); in assay [15] it was 0.501 (inactive). In addition, the composite z-score is 0.0188 (inactive) in [4], -0.156 in assay [10], 0.0204 (inactive) in assay [11] and 0.598 with XIP peptide (Xip251-270).
On to `COC(=O)[C@@]1(Cc2ccccc2)[C@H]2c3cc(C(=O)N(C)C)n(Cc4ccc(C(F)(F)F)nc4)c3C[C@H]2CN1C(=O)c1ccccc1`, for which the z-score in [1] was -0.634; in [2], 2.47 (inactive); in [3], -1.11 (inactive); in [5], 0.563 (inactive); in assay [6] it was 1.02 (inactive); in [7], -0.46 (inactive). In addition, the z-score in assay [8] is 0.03 (inactive); in assay [9], -0.693; in assay [12], -1.24; in assay [13], -3.46 (inactive); in [14], 0.296 (inactive); in [15], 0.0603 (inactive). Further, the composite z-score in assay [4] was -0.125 (inactive); in [10] it was -0.242; in assay [11], 0.119 (inactive); in the assay with XIP peptide (Xip251-270) it was 0.337.
As for `C=CC[C@@]12N=C(c3ccc(OCCCO)cc3)O[C@@H]1c1ccccc1N(CCC)C2=O`, the z-score in assay [1] is 0.167; in assay [2], -2.22 (inactive); in assay [3] it was -1.19 (inactive); in assay [5] it was 1.2 (inactive); in [6], 0.829 (inactive); in assay [7], 0.215 (inactive). In addition, the z-score in [8] is 1.02 (inactive); in [9], -0.473; in assay [12], -2.25; in assay [13], -4.8 (inactive); in assay [14], 0.291 (inactive); in assay [15] it was 0.58 (inactive). Moreover, the composite z-score in [4] was -0.147 (inactive); in assay [10] it was -0.132; in assay [11], 2.48 (inactive); in the assay with XIP peptide (Xip251-270) it was 0.759.
For the compound `COC(=O)[C@@]1(Cc2ccccc2)[C@H]2c3cc(C(=O)N4CCCC4)n(Cc4ccc(OC)c(OC)c4)c3C[C@H]2CN1C(=O)c1ccccc1`, the z-score in assay [1] was 0.181; in assay [2], 1.58 (inactive); in assay [3], -0.466 (inactive); in [5], 0.0944 (inactive); in assay [6] it was 1.72 (inactive); in [7], -0.372 (inactive). Moreover, the z-score in assay [8] was 0.352 (inactive); in assay [9], -0.172; in assay [12] it was -1.32; in assay [13], -4.87 (inactive); in assay [14] it was 0.243 (inactive); in assay [15], 0.282 (inactive). Besides, the composite z-score in [4] was 0.263 (inactive); in assay [10], 0.0589; in assay [11], 0.633 (inactive); in the assay on XIP peptide (Xip251-270) it was 0.0643.
Take `O=C(NCCN1CCOCC1)[C@@H]1c2ccccc2C(=O)N(Cc2ccccc2C(F)(F)F)[C@H]1c1ccc(CO)cc1`: the z-score in assay [1] was 0.846; in assay [2], -0.139 (inactive); in assay [3] it was 1.17 (inactive); in assay [5], -0.342 (inactive); in assay [6], -0.276 (inactive); in [7], 0.394 (inactive). Also, the z-score in assay [8] was 0.192 (inactive); in assay [9], 1.44; in assay [12], -1.16; in assay [13] it was -3.55 (inactive); in [14] it was 0.126 (inactive); in assay [15], 0.371 (inactive). Further, the composite z-score in [4] is -0.899 (inactive); in assay [10] it was 0.0487; in assay [11], 0.3 (inactive); with XIP peptide (Xip251-270), 0.777.
On to `COc1ccc(C(=O)Nc2cccc(CN3C(=O)[C@]4(O[C@H](CC(=O)N5Cc6ccccc6C[C@H]5CO)[C@@H]([Si](C)(C)c5ccc(OC)cc5)[C@@H]4C)c4ccccc43)c2)cc1`, for which the z-score in assay [1] is 0.256; in assay [2], 1.49 (inactive); in assay [3], -1.38 (inactive); in assay [5], 0.425 (inactive); in [6] it was 2.82 (inactive); in assay [7] it was 0.0049 (inactive). The z-score is 0.0565 (inactive) in assay [8]; -0.891 in assay [9]; -2.94 in assay [12]; -2.35 (inactive) in [13]; 1.01 (inactive) in assay [14]; 0.835 (inactive) in [15]. Besides, the composite z-score in assay [4] was -3.9 (inactive); in assay [10] it was 0.187; in assay [11], -0.335 (inactive); in the assay with XIP peptide (Xip251-270), 0.697.
`CCOC(=O)c1cn(C[C@H](Cc2ccccc2)NC(=O)N[C@H](CO)CCc2oc(C(C)=O)c(C(=O)OC)c2C(=O)OC)nn1`: the z-score in [1] is -0.756; in assay [2], -2.76 (inactive); in assay [3] it was 0.225 (inactive); in assay [5], -0.227 (inactive); in assay [6], -0.669 (inactive); in assay [7] it was -0.124 (inactive). Besides, the z-score was -0.356 (inactive) in assay [8]; -0.458 in assay [9]; -1.63 in [12]; -2.67 (inactive) in assay [13]; -0.107 (inactive) in [14]; 0.432 (inactive) in assay [15]. In addition, the composite z-score in assay [4] is -3.55 (inactive); in assay [10], -0.0835; in [11], 0.534 (inactive); in the assay with XIP peptide (Xip251-270) it was 0.635.
Take `CCCC=C(CCC)[C@@H](NC(=O)c1ccc(C(F)(F)F)cc1)c1ccc(C(F)(F)F)cc1`: the z-score was 0.706 in [1]; 2.01 (inactive) in assay [2]; 0.126 (inactive) in assay [3]; 0.219 (inactive) in [5]; 2.66 (inactive) in assay [6]; -0.101 (inactive) in assay [7]. The z-score in assay [8] was 0.0205 (inactive); in assay [9] it was -1.9; in [12] it was -0.702; in assay [13] it was -3.88 (inactive); in assay [14], -0.136 (inactive); in assay [15], -0.377 (inactive). Further, the composite z-score in assay [4] was 0.256 (inactive); in assay [10], 1.11; in assay [11], 0.237 (inactive); in the assay on XIP peptide (Xip251-270) it was 0.541.
